Screening results deposited in PubChem BioAssay by Sanford-Burnham Center for Chemical Genomics.
This is a sample that favours compounds with a hit; in the whole collection about 2.7% have one here.
NadD inh – inhibitors of Staphylococcus aureus NadD; purified NadD enzyme, colorimetric absorbance read-out; inhibition, % at 20 µM; 360,000 compounds, 0.78% hits; AID 602399; in the data active = inhibition above about 26%
MPTP inh – blocks calcium-induced mitochondrial swelling; isolated mouse mitochondria, Ca2+ swelling absorbance, 30 min; inhibition, % at 10 µM; 360,000 compounds, 1.4% hits;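 active = inhibition of 50% or more, scaled per plate between neutral and stimulator controls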;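 note: 0% = DMSO wells given calcium and 100% = 1 mM EGTA wells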
TAG inh – reduces triacylglycerol accumulation in H9c2 cells | Nile Red lipid (TAG) fluorescence; cells loaded with 200 µM oleic acid | inhibition, % at 12.5 µM | 230,000 compounds, 0.66% hits;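 active = pattern-corrected inhibition of lipid staining of at least 50% with the nuclear-stain viability signal not falling by more than 50%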;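 note: 0% = DMSO wells and 100% = triacsin C control wells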
aDG glyco act – increases alpha dystroglycan glycosylation | activation, % at 10 µM | Pro5-aDG cells, alpha-DG glycosylation AlphaScreen (IIH6); 0% Pro5, 100% B10-LARGE cell signal | AID 624168 | 360,000 compounds, 0.22% hits;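 active = activation of at least 8% versus controls, or a plate z-score of at least 8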;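 note: Pro5 are CHO cells carrying HIG-tagged alpha-DG that lacks glycosylation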
NadD inh conf – confirmation of Staphylococcus aureus NadD inhibitors; shares compounds with NadD inh; purified S. aureus NadD, colorimetric enzyme assay; inhibition, % at 20 µM; 2,000 compounds, 13% hits; AID 624309; in the data active = inhibition mostly above about 42%, no sharp cut-off; inactive = mostly below about 42%
Numbers without * were called inactive; · = not tested or not shown.

SMILES	NadD inh	MPTP inh	TAG inh	aDG glyco act	NadD inh conf
Cc1cc(Cl)ccc1OCC(=O)NNC(=O)c1cccs1	0	0	-7	0	·
COc1ccc(NC(=O)N(C)C[C@H]2Oc3ccc(NC(=O)c4ccncc4)cc3C(=O)N([C@H](C)CO)C[C@@H]2C)cc1	40*	1	3	0	41*
Cc1cc2nc(-c3ccccc3Br)n(/C=C(\c3ccccc3)n3c(=O)[nH]c4ccccc43)c2cc1C	7	1	·	0	·
Cc1ccc(C)c(N2CCN(c3ccc4cc(S(=O)(=O)N5CCCCC5)ccc4n3)CC2)c1	32*	2	·	0	16
Cc1ccc2[nH]c(C)c(CCNC(=O)c3cc4cc([N+](=O)[O-])ccc4oc3=O)c2c1	33*	1	·	0	5
COc1ccc(OC)c(S(=O)(=O)Nc2cccc(-c3ccc(N4CCCCCC4)nn3)c2)c1	36*	1	·	0	30
COc1ccc(N2CCN(S(=O)(=O)c3cc4c(cc3C)N(C(C)=O)CCO4)CC2)cc1	2	-1	-3	0	·
CCN(CC)S(=O)(=O)c1cccc(C(=O)OCC(=O)NCCN2C(=O)CSC2=O)c1	1	-3	4	0	·
O=C1c2ccc(-c3ccc(F)cc3OCc3ccccc3)cc2S(=O)(=O)c2cccc(C(=O)N3CCN(c4ncc(Cl)cc4Cl)CC3)c21	61*	0	19	0	21
COc1ccc(N2CC(C(=O)NCCc3ccc(Cl)cc3)CC2=O)cc1 (configuration not stated)	8	-1	·	0	·
O=C(C[C@H]1C[C@H](C(=O)N2CCOCC2)[C@@]2(CCC3CCCC3)c3[nH]c4cc(-c5ccco5)ccc4c3CCN2C1=O)NCCC1=CCCCC1	29*	-2	33	0	13
COc1cc(NC(=O)c2cc(-c3ccc(C)cc3)on2)cc(OC)c1OC	-5	1	·	0	·
O=C(Nc1cccc(S(=O)(=O)NCc2ccco2)c1)c1cc(-c2ccccc2)nc2ccccc12	35*	12	·	0	32
CCOC(=O)c1ccc2c(c1)nc(SC/C(O)=C(\C#N)c1nc3ccccc3[nH]1)n2CC	33*	-3	8	0	15
Nc1[nH]c(C(=O)c2ccc(Br)cc2)c(-c2ccc(Br)cc2)c1C(=O)NCCc1c[nH]c2ccccc12	50*	3	·	0	39
NC(=O)[C@H]1CC2(CC(c3cccc(NC(=O)COc4ccc(Cl)cc4)c3)=NO2)CN1C(=O)C(c1ccccc1)c1ccccc1 (some centres not stated)	33*	-3	15	2	33
COc1ccc(N/C(N)=N/c2nc(CSc3ccc(Cl)cc3)cc(=O)[nH]2)cc1	5	2	·	0	·
CN(C)c1ccc(S(=O)(=O)NCC(=O)NCCC2=CCCCC2)cc1[N+](=O)[O-]	-4	-1	-1	0	·
O=C(NCCc1ccc(Cl)cc1)Nc1ccc(F)cc1	2	1	-17	0	·
Nc1scc2c(C(=O)N/N=C/c3ccc(Cl)cc3)nn(-c3ccccc3)c(=O)c12	40*	3	12	0	14
Cc1ccc(-c2cc(C(=O)Nc3ccc(S(=O)(=O)Nc4ncccn4)cc3)c3ccccc3n2)cc1	33*	0	·	0	38
CCC(C)CN1C(=O)CN(S(C)(=O)=O)CC1(C)C(=O)NCc1ccccc1 (configuration not stated)	·	3	·	0	·
COc1ccc(CC(N)c2csc(NC(=O)c3cc(C(C)(C)C)oc3C)n2)cc1 (configuration not stated)	33*	0	23	2	-5
O=C(Nc1nc(-c2ccco2)c(-c2ccco2)s1)c1c(F)cccc1Cl	43*	1	6	0	35
Cc1cc(CNC(=O)c2cccc3c2C(=O)c2ccc(-c4ccc(F)cc4OCc4ccccc4)cc2S3(=O)=O)c(C(F)(F)F)o1	52*	2	41	-1	39
O=C(CSc1nc(-c2ccccc2)c(-c2ccccc2)o1)NCCCO	-5	5	·	0	·
Nc1[nH]c(C(=O)c2ccccc2)c(-c2ccc([N+](=O)[O-])cc2)c1C(=O)NCCc1c[nH]c2ccccc12	43*	0	·	-1	24
CC(C)(C)NC(=O)C[C@H]1C[C@H](C(=O)N2CCCCC2)[C@@]2(CCc3ccccc3)c3[nH]c4cc(-c5ccco5)ccc4c3CCN2C1=O	25	0	28	0	·
O=C(N/N=C\c1ccc(CNS(=O)(=O)c2ccccc2)o1)C(=O)Nc1ccc(F)cc1	1	2	·	0	·
Cc1cc(C)cc(OCC(=O)N(C)CC(=O)Nc2ccc(N3CCOCC3)cc2)c1	1	-1	14	0	·
